Our source for the growth values is PubChem BioAssay (NCI).

Test systems include DU-145 prostate; K-562 leukemia; MALME-3M melanoma; MDA-MB-231 breast; RXF 393 renal; SF-268 CNS; SF-295 CNS; UACC-257 melanoma; M14 melanoma; HCT-15 colon; HT29 colon; SNB-75 CNS; SNB-19 CNS; U251 CNS; PC-3 prostate; SK-MEL-5 melanoma; UACC-62 melanoma; LOX IMVI melanoma; SK-MEL-28 melanoma.
Assay in all cases: NCI-60 one-dose screen, 48 h (100 = growth as untreated, 0 = no growth, -100 = all killed)
Holding throughout (conditions): 10 µM unless noted

This is part of a sample that, as a whole, favours compounds with a hit. Of some 83,000 tested, about 20% had one in any assay.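 The endpoint reported here, percent growth, reads 100 for growth as untreated, 0 for no net growth and -100 for all cells dead.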 A number with no mark means an inactive call. Active and inactive are the calls of the source. How the source made its calls: active means growth percent below 10; inactive means the rest.

On to `O=c1ccc2cc3ccccc3cc2[nH]1`, for which the growth in the assay with DU-145 prostate was 100%; with K-562 leukemia, 57.6%; with MALME-3M melanoma, 112%; in the assay on MDA-MB-231 breast, 101%; with RXF 393 renal, 93.7%; in the assay on SF-268 CNS it was 75.5%. The growth with SF-295 CNS was 95.4%; with UACC-257 melanoma, 96.5%; with M14 melanoma, 101%; in the assay with HCT-15 colon, 109%; in the assay on HT29 colon, 101%; in the assay on SNB-75 CNS it was 82.2%. Moreover, the growth in the assay on SNB-19 CNS was 104%; with U251 CNS, 95.5%; in the assay on PC-3 prostate, 105%; in the assay on SK-MEL-5 melanoma it was 80.8%; in the assay on UACC-62 melanoma, 66.4%; in the assay on LOX IMVI melanoma, 102%. Moreover, in the assay with SK-MEL-28 melanoma, the growth is 124%.
On to `O=C(C[C@@H](C(=O)NCc1cccc(C(F)(F)F)c1)N1C(=O)[C@@H](N2C(=O)OC[C@@H]2c2ccccc2)[C@H]1/C=C/c1ccccc1)NC1CCN(Cc2ccccc2)CC1`, for which the growth is 67.2% with DU-145 prostate; -51% (active) in the assay on K-562 leukemia; -17.1% (active) in the assay with MALME-3M melanoma; 64.3% with MDA-MB-231 breast; 74.4% in the assay on RXF 393 renal; 57.9% in the assay with SF-268 CNS. Besides, the growth in the assay with SF-295 CNS was 102%; with UACC-257 melanoma, 77.4%; with M14 melanoma, 83.2%; with HCT-15 colon, 61.1%; in the assay on HT29 colon, 2.51% (active); in the assay with SNB-75 CNS it was 71.7%. Further, the growth in the assay on SNB-19 CNS was 84.6%; with U251 CNS, 70.9%; in the assay with PC-3 prostate, 54.4%; in the assay on SK-MEL-5 melanoma it was 43.1%; in the assay on UACC-62 melanoma, 73.3%; in the assay on LOX IMVI melanoma it was 23.9%. In addition, in the assay with SK-MEL-28 melanoma, the growth was 81.5%.
As to `CCN(CC)CCC(=O)Nc1ccc(Cn2nnc3c2C(=O)c2nnn(Cc4ccc(NC(=O)CCN(CC)CC)cc4)c2C3=O)cc1`, the growth is -92.6% (active) in the assay with DU-145 prostate; 2.02% (active) in the assay on K-562 leukemia; -79.5% (active) in the assay with MALME-3M melanoma; -5.66% (active) with MDA-MB-231 breast; 19.9% with RXF 393 renal; -38.1% (active) in the assay on SF-268 CNS. The growth with SF-295 CNS was -57.2% (active); in the assay with UACC-257 melanoma, -56.1% (active); in the assay with M14 melanoma it was -16.3% (active); with HCT-15 colon, 95.3%; in the assay on HT29 colon, -51% (active); with SNB-75 CNS, -92.8% (active). In addition, the growth in the assay with SNB-19 CNS is -83.4% (active); in the assay on U251 CNS it was -85.1% (active); with PC-3 prostate, -1.02% (active); in the assay with SK-MEL-5 melanoma, -96.8% (active); in the assay with UACC-62 melanoma, -79.6% (active); with LOX IMVI melanoma, -12.6% (active). Further, the growth with SK-MEL-28 melanoma is -60.9% (active).
Turning to `CN1CCOCCOCCOc2ccccc2NC(=O)c2nc(cnc2N)-c2ccc(cc2)S1(=O)=O`, the growth was 31.1% in the assay on DU-145 prostate; 15.9% in the assay with K-562 leukemia; 55.7% in the assay with MALME-3M melanoma; 66.3% with MDA-MB-231 breast; 29.9% in the assay on RXF 393 renal; 63.3% with SF-268 CNS. The growth with SF-295 CNS is 57.7%; in the assay with UACC-257 melanoma, -34.6% (active); in the assay on M14 melanoma, 26.9%; with HCT-15 colon it was 1.6% (active); in the assay with HT29 colon it was 9.23% (active); in the assay with SNB-75 CNS it was 52.1%. Moreover, the growth with SNB-19 CNS was 82.5%; with U251 CNS it was 54.6%; in the assay on PC-3 prostate, 53.5%; in the assay with SK-MEL-5 melanoma it was 60.5%; in the assay with UACC-62 melanoma, 54.3%; in the assay on LOX IMVI melanoma, 30.1%. In addition, in the assay with SK-MEL-28 melanoma, the growth is 58.6%.
Regarding `CC1=C(NCCN2CCCC2)C(=O)c2c(OCc3ccc(F)c(Cl)c3)cccc2C1=O`, the growth in the assay with DU-145 prostate is 84.3%; in the assay on K-562 leukemia, 17%; in the assay with MALME-3M melanoma it was 44.3%; with MDA-MB-231 breast, 59.1%; with RXF 393 renal it was 71.8%; with SF-268 CNS, 70.5%. Also, the growth was 45.6% in the assay with SF-295 CNS; -63.9% (active) in the assay with UACC-257 melanoma; -73.7% (active) in the assay with M14 melanoma; 49.1% in the assay on HCT-15 colon; 20.5% in the assay with HT29 colon; 69.9% in the assay on SNB-75 CNS. The growth in the assay with SNB-19 CNS is 93%; in the assay on U251 CNS, 57.8%; in the assay on PC-3 prostate, 60.3%; with SK-MEL-5 melanoma, 59%; in the assay with UACC-62 melanoma it was 91.7%; in the assay with LOX IMVI melanoma it was 12.9%. In addition, the growth with SK-MEL-28 melanoma was -53.4% (active).
For the molecule `Cc1ccc(S(=O)(=O)n2cc(-c3csc(-c4cn(C)c5ncccc45)n3)c3ccccc32)cc1`, the growth with DU-145 prostate was 78.3%; in the assay on K-562 leukemia, 26.7%; in the assay with MALME-3M melanoma, 68.5%; with MDA-MB-231 breast, 42.6%; in the assay with RXF 393 renal it was 74.3%; in the assay on SF-268 CNS, 74.1%. For the same molecule, the growth in the assay on SF-295 CNS is 41.9%; with UACC-257 melanoma, 70.8%; in the assay with M14 melanoma, 34.2%; with HCT-15 colon, 35.8%; in the assay with HT29 colon it was 19.3%; in the assay with SNB-75 CNS, 45.8%. For the same molecule, the growth in the assay on SNB-19 CNS was 85%; in the assay with U251 CNS, 51.9%; in the assay on PC-3 prostate, 44.8%; in the assay with SK-MEL-5 melanoma, 39.4%; in the assay on UACC-62 melanoma, 58.1%; in the assay with LOX IMVI melanoma, 51.2%. Further, the growth in the assay with SK-MEL-28 melanoma is 58.8%.
Take `CCOC(=O)c1c2c(n3ccc(NC(=O)CCN(CC)CC)cc13)C(=O)c1ncccc1C2=O`: the growth is 66.5% with DU-145 prostate; 49.7% in the assay on K-562 leukemia; 76.9% in the assay with MALME-3M melanoma; 42.4% in the assay on MDA-MB-231 breast; 67.2% with RXF 393 renal; 41.9% in the assay on SF-268 CNS. For the same molecule, the growth in the assay on SF-295 CNS was 38%; in the assay on UACC-257 melanoma, 57.3%; with M14 melanoma, 49.7%; with HCT-15 colon, 50.3%; in the assay with HT29 colon, 38.4%; with SNB-75 CNS, 33%. For the same molecule, the growth was 53.3% in the assay with SNB-19 CNS; 53.2% in the assay with U251 CNS; 61.1% in the assay with PC-3 prostate; 45.1% with SK-MEL-5 melanoma; 50.8% in the assay with UACC-62 melanoma; 10.3% in the assay on LOX IMVI melanoma. The growth in the assay with SK-MEL-28 melanoma was 88.8%.
Consider `CCOC(=O)CC(=O)c1c(C)cc(C)cc1C`, for which the growth in the assay on DU-145 prostate is 110%; in the assay on K-562 leukemia, 112%; in the assay on MALME-3M melanoma it was 113%; in the assay with MDA-MB-231 breast, 103%; in the assay with RXF 393 renal it was 100%; in the assay with SF-268 CNS, 107%. For the same molecule, the growth in the assay on SF-295 CNS is 103%; with UACC-257 melanoma, 112%; in the assay with M14 melanoma it was 99.6%; with HCT-15 colon, 98.2%; with HT29 colon, 87.7%; in the assay with SNB-75 CNS it was 112%. For the same molecule, the growth with SNB-19 CNS is 96.2%; in the assay on U251 CNS, 105%; in the assay on PC-3 prostate, 103%; in the assay on SK-MEL-5 melanoma, 100%; in the assay with UACC-62 melanoma, 96.9%; with LOX IMVI melanoma it was 98.5%. The growth with SK-MEL-28 melanoma was 118%.
